Most compounds without a hit are left out; they make up all but 6.1% or so of the library.
RORg inh: qHTS for inhibitors of ROR gamma transcriptional activity. Drosophila S2 Gal4-RORgamma UAS-luciferase reporter, 20 h. Potency, µM (titrated, usually from 53.6 µM), hits mostly inhibitors. 5.4% of 310,000 active; note: nearly all actives have a fitted effect of over 60% in size
Target sequence (P51450 whole entry, looked up, the tested form may be a part): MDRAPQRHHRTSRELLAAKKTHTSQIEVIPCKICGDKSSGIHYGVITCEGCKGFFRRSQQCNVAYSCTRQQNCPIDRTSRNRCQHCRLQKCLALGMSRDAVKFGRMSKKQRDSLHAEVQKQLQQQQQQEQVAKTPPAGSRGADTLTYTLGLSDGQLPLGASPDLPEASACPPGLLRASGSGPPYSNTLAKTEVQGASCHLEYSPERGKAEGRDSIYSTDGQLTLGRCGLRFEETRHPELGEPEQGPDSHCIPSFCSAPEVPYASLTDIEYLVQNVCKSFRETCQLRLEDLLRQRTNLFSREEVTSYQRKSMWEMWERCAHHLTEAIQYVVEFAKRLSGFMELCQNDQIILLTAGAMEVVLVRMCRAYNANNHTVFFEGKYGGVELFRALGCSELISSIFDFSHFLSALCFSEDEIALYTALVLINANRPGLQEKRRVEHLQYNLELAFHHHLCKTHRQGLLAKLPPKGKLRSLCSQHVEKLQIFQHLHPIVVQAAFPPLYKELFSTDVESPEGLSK
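ROR gamma transcriptional activity was tracked as Gal4-UAS luciferase output in stably transfected Drosophila Schneider cells, with compound added 1 hr before 700 uM copper sulfate induction and a 20 hr ambient-temperature incubation.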
TGFb inhibitor: qHTS for Inhibitors of TGF-b; 1.2% of 410,000 active; Potency, µM (titrated, usually from 46.1 µM), hits mostly inhibitors; AID 588855, 2011; HepG2 CAGA-GFP TGF-b/SMAD3 reporter, GFP fluorescence, 18 h; TGF-beta stimulated, 500 pg/mL final; note: nearly all actives have a fitted effect of over 65% in size
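HEPG2 CAGA-GFP reporter cells (1000/well, DMEM with 1% FBS) received compounds, then recombinant TGF-beta at 500 pg/mL final for 18 hours at 37 degrees C. Per-cell GFP summed per well was normalised to unstimulated and stimulated DMSO controls before curve fitting.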
HepG2 tox: qHTS for Inhibitors of TGF-b: Cytotox Counterscreen. HepG2 CAGA-GFP viability, ATP luminescence, 18 h. Potency, µM (series often up to 46.1 µM), actives largely listed as cytotoxic. 0.76% of 410,000 active. AID 588856, 2011
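CellTiter-Glo luminescence gave cytotoxicity after 18 hours at 37 degrees C. The cells were HepG2 CAGA-GFP in 1% FBS DMEM, stimulated with 500 pg/mL TGF-beta after compound addition. %Activity was normalised to no-cell wells (complete cell-killing) and DMSO (no toxicity), and curves were fitted and classified.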
ATXN2 expr inh: Primary qHTS for Inhibitors of ATXN expression | AID 1745845, 2022 | 0.72% of 360,000 active | Potency, µM (top dose mostly 57 µM), actives largely listed as inhibitors | HEK-293 ATXN2-luciferase reporter, luminescence, 24 h; note: nearly all actives have a fitted effect of over 55% in size
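ATXN2-luciferase reporter cells (luciferase flanked by upstream and downstream ATXN2 gene portions) were treated 24 h at 37 °C with compounds at up to 57 uM. SteadyGlo luminescence gave expression; GF-AFC fluorescence gave viability.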
ATXN viability: Viability Counterscreen for Primary qHTS for Inhibitors of ATXN expression; S2 cells (HEK-293 line with an ATXN2-luciferase reporter) viability, CellTiter-Fluor protease fluorescence, 24 h; Potency, µM (series often up to 56.7 µM), actives largely listed as cytotoxic; 0.49% of 400,000 active; AID 651635, 2014; note: nearly all actives have a fitted effect of over 40% in size
VP16 counter: VP16 counterscreen qHTS for inhibitors of ROR gamma transcriptional activity; Drosophila S2 Gal4-VP16 UAS-luciferase, luminescence, 20 h; Potency, µM (highest dose often 53.6 µM), actives largely listed as inhibitors; 3.5% of 310,000 active; AID 2546, 2010;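 note: Gal4-VP16 expression switched on by copper sulfate through the metallothionein promoter; nearly all actives have a fitted effect of over 50% in size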
Numbers stand for hits; . = inactive; ? = inconclusive; / = not tested or not shown; [ ] = dose if it differs, or a comment. Calls come from the whole dose curve; as a rule, active = well fitted curve in the direction sought with a large enough effect; inconclusive = small, poorly fitted or top-dose-only effect, or another doubt; inactive = no such curve, though single readings can be large; an effect the other way counts as inactive or inconclusive.

SMILES | RORg inh | TGFb inhibitor | HepG2 tox | ATXN2 expr inh | ATXN viability | VP16 counter
COC(=O)c1ccccc1NC(=O)N1CCC(N2CCN(Cc3ccc(F)cc3)C(=O)C2=O)CC1 | / | . | . | . | ? | /
O=C(NCc1ccc(F)cc1)c1ccccc1OCc1ccccc1 | . | . | . | . | . | .
Cc1c(C(=O)Nc2ccc(F)cc2F)nnn1-c1ccccc1Br | / | . | . | . | ? | /
C=CCC(Nc1ccc(OC)cc1)C(=O)OCC (configuration not stated) | . | / | / | / | / | .
CNC[C@H](CC1CCCCC1)NC[C@H](CO)NCCc1cccc(C(F)(F)F)c1 | ? | ? | . | 28µM | 22µM | .
Nc1ccccc1/C=C/c1ccnc2ccccc12 | / | . | . | / | / | /
COc1ccc(C)cc1NC(=O)C1CCN(S(=O)(=O)c2c(C)noc2/C=C/c2ccco2)CC1 | / | . | . | / | / | /
CCOc1ccc(-c2cc(CCCC(=O)Nc3cccc(OC)c3)no2)cc1 | 0.126µM | . | . | 8.91µM | . | ?
C=CS(=O)(=O)N(Cc1ccccc1Br)[C@H](CO)Cc1ccccc1 | / | ? | . | 16µM | 13µM | /
Cc1ccc(/C=N/NC(=O)c2nnn(-c3nonc3N)c2-c2ccc3c(c2)OCO3)s1 | 7.08µM | . | . | . | . | 7.94µM
O=C(NC(=O)N1CCCCC1)c1ccccc1 | . | . | . | . | . | .
CCc1ccc(-n2c(C)cc(/C=N/NC(=O)c3ccncc3)c2C)cc1 | 7.08µM | ? | . | . | . | 20µM
Cc1nc(-c2ccccn2)nc(N2CCOCC2)c1Cl | . | . | . | . | . | .
Cc1c(Cl)cccc1NC(=O)CC(c1cccs1)N1Cc2ccccc2C1=O (configuration not stated) | / | ? | . | . | . | /
CCC(CC)C(=O)N(CCc1ccc(OC)cc1)Cc1nc2ccccc2c(=O)[nH]1 | 5µM | ? | . | . | ? | 10µM
Cc1ccccc1C(=O)N/N=C/c1ccc([N+](=O)[O-])s1 | 1.8µM | ? | . | 7.9µM | ? | 2µM
CCOC(=O)c1sc(NCc2ccco2)c(-c2nc3ccccc3s2)c1N | . | ? | . | . | . | .
O=C(CSc1ccccc1)Nc1nc2ccccc2[nH]1 | 13µM | . | . | . | . | ?
CCOC(=O)NC(=S)c1ccc[nH]1 | 13µM | . | . | . | . | ?
Cc1cccc(C(=O)NNc2ncnc3c2cnn3-c2ccc(C)c(Cl)c2)c1 | / | . | . | . | . | /
Cc1cc(C)cc(NC(=O)C2CCCN(c3nnc(C)c4c(C)n(-c5ccccc5)nc34)C2)c1 (configuration not stated) | / | . | . | ? | ? | /
N#C/C(=N\Nc1ccc(Cl)cc1)C(=N)N1CCCCC1 | . | . | . | . | ? | .
Cc1cccc(-n2c(Cn3nc(C)c([N+](=O)[O-])c3C)n[nH]c2=S)c1 | 11µM | . | . | . | . | .
COc1ccnc(CSC(N)=Nc2ccc(F)cc2)c1 | 10µM | . | . | . | . | ?
CCCC(=O)O[C@]1(C(=O)CCl)[C@H](C)C[C@@H]2[C@H]3CCC4=CC(=O)C=C[C@]4(C)[C@@]3(F)C(=O)C[C@@]21C | 10µM | / | / | / | / | .
SMILES | RORg inh | TGFb inhibitor | HepG2 tox | ATXN2 expr inh | ATXN viability | VP16 counter
CCOc1ccc(N(CC)S(=O)(=O)c2cc(Br)cc3c2N(C(C)=O)C(C)C3)cc1 (configuration not stated) | / | 10µM | . | . | . | /
Cc1ccc(S(=O)(=O)C(CNS(=O)(=O)c2cc(F)ccc2F)c2cccs2)cc1 (configuration not stated) | / | . | . | / | / | /
COc1ccc(NCC(=O)N/N=C/C=C\c2ccccc2)cc1 | 11µM | . | . | . | . | 13µM
CCOc1cc(CNC(=O)CSc2n[nH]c(-c3ccccc3)n2)cc(OCC)c1OCC | / | ? | . | / | / | /
CCN(C(=O)CSc1nc2n[nH]c(C)c2c(=N)n1-c1ccc(Cl)c(C)c1)c1cccc(C)c1 | 13µM | . | . | / | ? | ?
CN1CCN(c2ccc(NC(=O)c3ccc(Oc4ccccc4)cc3)cc2)CC1 | . | ? | . | . | . | .
COc1ccccc1NC(=S)NCC1CCCO1 (configuration not stated) | ? | . | . | . | . | ?
CC(/C=C/c1ccccc1)=N\NC(N)=S | 0.56µM | ? | . | . | . | 2.2µM
O=c1c(-c2cccs2)nc2cncnc2n1-c1ccccc1 | . | / | / | / | / | .
COc1cc(F)c(C(C)C)cc1-c1ccc(C(F)(F)F)cc1CN1C(=O)O[C@H](c2cc(C(F)(F)F)cc(C(F)(F)F)c2)[C@@H]1C | / | / | / | . | / | /
Cc1cc(OCC(=O)Nc2ccncc2)ccc1Cl | ? | . | . | . | . | 11µM
C=CCC[C@H](Cc1ccc(F)cc1)C(=O)OC[C@@H](Cc1c[nH]c2ccccc12)NC(=O)[C@@H](CC=C)CC(=O)N(CCO)Cc1ccccc1 | / | ? | . | ? | 16µM | /
C=CCNC(=S)NCC1COc2ccccc2O1 (configuration not stated) | 11µM | ? | . | . | . | .
COc1ccc(/C=C/C(=O)N2CCc3c(cnc(C)c3CNS(=O)(=O)c3cccs3)C2)cc1 | / | / | / | / | . | /
CN(C)CCN1C(=O)c2cccc3cc(N)cc(c23)C1=O | / | / | / | 5.4µM | / | /
CCC(=O)[C@]12O[C@@]3(C4C(=O)OCCC41)N(CC)C(C)=C(C(=O)OC)C(c1ccccc1)N3C2=O (some centres not stated) | .[10 µM] | / | / | / | / | .[10 µM]
CC(=O)Nc1ccc(S(=O)(=O)NNC(=O)C(=O)NNc2ccccn2)cc1 | . | . | . | / | . | .
COc1cccc(C(=O)Nc2ccccc2C(=O)OCc2cc(=O)n3c4c(sc3n2)CCCC4)c1 | / | . | . | / | / | /
O=[N+]([O-])c1cc(CN2CCCC2)c2cccnc2c1O | ? | . | . | . | . | ?
COc1ccc2c(c1)Sc1ccccc1N2 | 6.3µM | ? | . | ? | . | 6.3µM
Cc1cccc(OCc2cc(=O)n3c(-c4ccccc4)csc3n2)c1C | / | ? | . | . | . | /
CCN(CC)c1ccc(/C=N\NC(=O)c2cccc3cc[nH]c23)cc1 | 7.1µM | . | . | . | / | 18µM
Cc1ccc(SCc2cc(=O)[nH]c(/N=C(\N)Nc3ccccc3Sc3ccccc3)n2)cc1 | . | . | . | . | . | .
Cc1cccc(N2C(=O)CC(Sc3nc(-c4ccccc4)c4cc(Cl)ccc4n3)C2=O)c1 (configuration not stated) | 2.8µM | . | . | . | . | ?
O=C(c1ccccc1)c1c2c(cc3sc4ccccc4[n+]13)-c1cccc3cccc-2c13 | ? | . | . | ? | 10µM | 10µM
SMILES | RORg inh | TGFb inhibitor | HepG2 tox | ATXN2 expr inh | ATXN viability | VP16 counter
COc1cccc(-c2ccc(O)c(CNCc3cccc4ccccc34)c2)n1 | / | / | / | / | . | /
COc1ccccc1N=Nc1nc(-c2ccccc2)c(-c2ccccc2)[nH]1 | 3.2µM | ? | . | . | 35µM | 5µM
Cc1noc(C)c1-c1ccc2ncnc(NCc3cccc(C(F)(F)F)c3)c2c1 | . | / | / | / | / | 13µM
CCOC(=O)c1ccc2ncc(C(=O)OCC)c(Nc3ccc(N4CCOCC4)cc3)c2c1 | . | ? | . | 22.4µM | ? | ?
C(=NNc1ccc2ccccc2n1)c1ccccn1 | / | ? | . | . | 2µM | /
Cc1cc(NC(=O)CSc2ncnc3ccccc23)no1 | 7.94µM | . | . | . | . | .
CNC1[C@H](O)C(O[C@@H]2C(O)C(O[C@H]3O[C@H]([C@@H](C)NC)CC[C@H]3N)[C@@H](N)C[C@H]2N)OC[C@]1(C)O (some centres not stated) | / | / | / | . | / | /
CCCCC(=O)NC(=S)Nc1cccc(NC(=O)CC)c1 | ? | . | . | . | . | .
